Assay results taken from paper PMC5540273 (PLoS ONE, 2017).

Assays:
Details in all cases: concentration: 1 μM, replicates: in singlicate; n = 1
[1] = test system: PLK2
[2] = test system: PLK3
[3] = test system: PLK4
[4] = test system: PRKCD
[5] = test system: PRKCE
[6] = test system: PRKCH
[7] = test system: PRKCI
[8] = test system: PRKCQ
[9] = test system: PRKD1
[10] = test system: PRKD2
[11] = test system: PRKD3
[12] = test system: PRKG1
[13] = test system: PRKG2
[14] = test system: T1, PRKR
T1 construct: gene EIF2AK2

[15] = test system: PRKX
[16] = test system: PRP4
[17] = test system: T2, PYK2
T2 construct: gene PTK2B

[18] = test system: QSK
[19] = test system: RAF1
[20] = test system: RET
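Also: KINOMEscan kinase panel screen.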

Structure (SMILES): COC(=O)Nc1nc2ccc(Oc3ccc(NC(=O)Nc4cc(C(F)(F)F)ccc4F)cc3)cc2[nH]1.Cl [GW654607]
- %Inh [1]: 0%
- %Inh [2]: 0%
- %Inh [3]: 0%
- %Inh [4]: 4%
- %Inh [5]: 12%
- %Inh [6]: 8%
- %Inh [7]: 21%
- %Inh [8]: 16%
- %Inh [9]: 28%
- %Inh [10]: 3%
- %Inh [11]: 15%
- %Inh [12]: 9%
- %Inh [13]: 10%
- %Inh [14]: 3%
- %Inh [15]: 10%
- %Inh [16]: 0%
- %Inh [17]: 15%
- %Inh [18]: 28%
- %Inh [19]: 91.3%
- %Inh [20]: 100%

Structure (SMILES): Cc1ccccc1CC(=O)N1CCc2cc(-c3cn(C)c4ncnc(N)c34)ccc21 [GSK2603346]
- %Inh [1]: 2%
- %Inh [2]: 0%
- %Inh [3]: 0%
- %Inh [4]: 0%
- %Inh [5]: 0%
- %Inh [6]: 51%
- %Inh [7]: 22%
- %Inh [8]: 35%
- %Inh [9]: 18%
- %Inh [10]: 0%
- %Inh [11]: 0%
- %Inh [12]: 0%
- %Inh [13]: 0%
- %Inh [14]: 0%
- %Inh [15]: 0%
- %Inh [16]: 0%
- %Inh [17]: 0%
- %Inh [18]: 4%
- %Inh [19]: 0%
- %Inh [20]: 36%

Structure (SMILES): O=C(O)C(F)(F)F.O=c1[nH]ccc2nc(N[C@@H]3CCNC3)nc(Nc3cc(Cl)cc(Cl)c3)c12 [GSK2188764]
- %Inh [1]: 26%
- %Inh [2]: 16%
- %Inh [3]: 81%
- %Inh [4]: 99.6%
- %Inh [5]: 100%
- %Inh [6]: 97.4%
- %Inh [7]: 85%
- %Inh [8]: 95.1%
- %Inh [9]: 82%
- %Inh [10]: 93.4%
- %Inh [11]: 96.5%
- %Inh [12]: 61%
- %Inh [13]: 98.5%
- %Inh [14]: 76%
- %Inh [15]: 95%
- %Inh [16]: 63%
- %Inh [17]: 98.8%
- %Inh [18]: 38%
- %Inh [19]: 0%
- %Inh [20]: 51%

Structure (SMILES): NCCC(NC(=O)c1cc(Br)c(-c2ccnc3[nH]ccc23)s1)c1ccccc1.O=C(O)C(F)(F)F.O=C(O)C(F)(F)F (stereo not shown) [GSK1307810]
- %Inh [1]: 28%
- %Inh [2]: 35%
- %Inh [3]: 19%
- %Inh [4]: 99.6%
- %Inh [5]: 98.1%
- %Inh [6]: 98.3%
- %Inh [7]: 0%
- %Inh [8]: 90%
- %Inh [9]: 0%
- %Inh [10]: 31%
- %Inh [11]: 35%
- %Inh [12]: 97.5%
- %Inh [13]: 98.2%
- %Inh [14]: 17%
- %Inh [15]: 96.9%
- %Inh [16]: 76%
- %Inh [17]: 0%
- %Inh [18]: 0%
- %Inh [19]: 9%
- %Inh [20]: 36%

Structure (SMILES): CC(C)c1nc(-c2ccc(F)c(NS(=O)(=O)c3c(F)cccc3F)c2)c(-c2ccnc(Nc3ccc(N4CCOCC4)nc3)n2)s1 [GSK1804250]
- %Inh [1]: 0%
- %Inh [2]: 0%
- %Inh [3]: 99.8%
- %Inh [4]: 8%
- %Inh [5]: 7%
- %Inh [6]: 21%
- %Inh [7]: 39%
- %Inh [8]: 0%
- %Inh [9]: 93.6%
- %Inh [10]: 99.4%
- %Inh [11]: 100%
- %Inh [12]: 1%
- %Inh [13]: 1%
- %Inh [14]: 35%
- %Inh [15]: 23%
- %Inh [16]: 2%
- %Inh [17]: 50%
- %Inh [18]: 32%
- %Inh [19]: 95.3%
- %Inh [20]: 89%

Structure (SMILES): Nc1ncc(-c2cn[nH]c2)c2scc(-c3ccc4c(c3)CCN4C(=O)Cc3ccccc3)c12 [GSK2593067]
- %Inh [1]: 17%
- %Inh [2]: 0%
- %Inh [3]: 0%
- %Inh [4]: 0%
- %Inh [5]: 0%
- %Inh [6]: 16%
- %Inh [7]: 32%
- %Inh [8]: 17%
- %Inh [9]: 0%
- %Inh [10]: 0%
- %Inh [11]: 11%
- %Inh [12]: 27%
- %Inh [13]: 0%
- %Inh [14]: 0%
- %Inh [15]: 21%
- %Inh [16]: 0%
- %Inh [17]: 9%
- %Inh [18]: 9%
- %Inh [19]: 0%
- %Inh [20]: 34%

Structure (SMILES): N#CC1(c2cccc(C(=O)Nc3cccc(Oc4ccc5nc(NC(=O)C6CC6)sc5n4)c3)c2)CC1
- %Inh [1]: 5%
- %Inh [2]: 21%
- %Inh [3]: 0%
- %Inh [4]: 5%
- %Inh [5]: 9%
- %Inh [6]: 0%
- %Inh [7]: 18%
- %Inh [8]: 40%
- %Inh [9]: 40%
- %Inh [10]: 0%
- %Inh [11]: 0%
- %Inh [12]: 16%
- %Inh [13]: 0%
- %Inh [14]: 7%
- %Inh [15]: 0%
- %Inh [16]: 21%
- %Inh [17]: 0%
- %Inh [18]: 18%
- %Inh [19]: 100%
- %Inh [20]: 100%

Structure (SMILES): O=C(O)C(F)(F)F.O=c1[nH]ccc2nc(N[C@@H]3CCNC3)nc(Nc3ccc4c(c3)S(=O)(=O)CC4)c12 [GSK2181306]
- %Inh [1]: 5%
- %Inh [2]: 0%
- %Inh [3]: 97.4%
- %Inh [4]: 99.1%
- %Inh [5]: 97.9%
- %Inh [6]: 92.9%
- %Inh [7]: 78%
- %Inh [8]: 53%
- %Inh [9]: 92.1%
- %Inh [10]: 96.2%
- %Inh [11]: 100%
- %Inh [12]: 56%
- %Inh [13]: 93.6%
- %Inh [14]: 91.1%
- %Inh [15]: 89%
- %Inh [16]: 67%
- %Inh [17]: 99.4%
- %Inh [18]: 31%
- %Inh [19]: 0%
- %Inh [20]: 97.5%

Structure (SMILES): CN(c1ccc(NC(=O)N2CCN(CCCN3CCOCC3)CC2)cc1)c1ccnc(Nc2ccc(CS(C)(=O)=O)cc2)n1.Cl [GW830899]
- %Inh [1]: 0%
- %Inh [2]: 0%
- %Inh [3]: 39%
- %Inh [4]: 23%
- %Inh [5]: 0%
- %Inh [6]: 0%
- %Inh [7]: 43%
- %Inh [8]: 0%
- %Inh [9]: 0%
- %Inh [10]: 0%
- %Inh [11]: 0%
- %Inh [12]: 0%
- %Inh [13]: 100%
- %Inh [14]: 0%
- %Inh [15]: 63%
- %Inh [16]: 0%
- %Inh [17]: 16%
- %Inh [18]: 0%
- %Inh [19]: 28%
- %Inh [20]: 6%

Structure (SMILES): Cc1cccc(Nc2nc(NCCN)ncc2C(N)=O)c1 [GSK1292139]
- %Inh [1]: 0%
- %Inh [2]: 0%
- %Inh [3]: 10%
- %Inh [4]: 26%
- %Inh [5]: 44%
- %Inh [6]: 22%
- %Inh [7]: 2%
- %Inh [8]: 7%
- %Inh [9]: 85%
- %Inh [10]: 87%
- %Inh [11]: 100%
- %Inh [12]: 9%
- %Inh [13]: 0%
- %Inh [14]: 3%
- %Inh [15]: 35%
- %Inh [16]: 41%
- %Inh [17]: 66%
- %Inh [18]: 20%
- %Inh [19]: 3%
- %Inh [20]: 14%

Structure (SMILES): CCOc1nccc(-c2c(-c3ccc(F)cc3)ncn2C2CCNCC2)n1 [SB-249175]
- %Inh [1]: 24%
- %Inh [2]: 23%
- %Inh [3]: 26%
- %Inh [4]: 20%
- %Inh [5]: 5%
- %Inh [6]: 100%
- %Inh [7]: 5%
- %Inh [8]: 10%
- %Inh [9]: 38%
- %Inh [10]: 35%
- %Inh [11]: 19%
- %Inh [12]: 0%
- %Inh [13]: 12%
- %Inh [14]: 16%
- %Inh [15]: 0%
- %Inh [16]: 0%
- %Inh [17]: 16%
- %Inh [18]: 20%
- %Inh [19]: 19%
- %Inh [20]: 32%

Structure (SMILES): Nc1cccc(-c2ccc3c(N)n[nH]c3c2)c1 [GSK2193613]
- %Inh [1]: 0%
- %Inh [2]: 0%
- %Inh [3]: 4%
- %Inh [4]: 68%
- %Inh [5]: 11%
- %Inh [6]: 61%
- %Inh [7]: 0%
- %Inh [8]: 20%
- %Inh [9]: 0%
- %Inh [10]: 2%
- %Inh [11]: 0%
- %Inh [12]: 20%
- %Inh [13]: 19%
- %Inh [14]: 0%
- %Inh [15]: 7%
- %Inh [16]: 19%
- %Inh [17]: 5%
- %Inh [18]: 0%
- %Inh [19]: 0%
- %Inh [20]: 5%

Structure (SMILES): O=C(Nc1c(F)cccc1F)c1cc(C(=O)c2ccccc2F)c[nH]1 [GSK1326180]
- %Inh [1]: 0%
- %Inh [2]: 0%
- %Inh [3]: 0%
- %Inh [4]: 9%
- %Inh [5]: 0%
- %Inh [6]: 4%
- %Inh [7]: 2%
- %Inh [8]: 20%
- %Inh [9]: 11%
- %Inh [10]: 14%
- %Inh [11]: 0%
- %Inh [12]: 0%
- %Inh [13]: 0%
- %Inh [14]: 0%
- %Inh [15]: 3%
- %Inh [16]: 0%
- %Inh [17]: 6%
- %Inh [18]: 4%
- %Inh [19]: 6%
- %Inh [20]: 4%

Structure (SMILES): Cl.N#CCc1ccc(Nc2nccc(Nc3ccc(Oc4ccccc4)cc3)n2)cc1 [GW639905]
- %Inh [1]: 0%
- %Inh [2]: 0%
- %Inh [3]: 1%
- %Inh [4]: 0%
- %Inh [5]: 6%
- %Inh [6]: 0%
- %Inh [7]: 4%
- %Inh [8]: 0%
- %Inh [9]: 0%
- %Inh [10]: 0%
- %Inh [11]: 53%
- %Inh [12]: 0%
- %Inh [13]: 0%
- %Inh [14]: 0%
- %Inh [15]: 10%
- %Inh [16]: 16%
- %Inh [17]: 8%
- %Inh [18]: 1%
- %Inh [19]: 6%
- %Inh [20]: 38%
